Composite z-score, z-score and composite Z-score data for six compounds are collected here from PubChem BioAssay.

Assay [1] concerns Human papillomavirus type 1a protein E7 (residues 44-93). The experiment in a line: HPV1a E7 fragment binders on microarrays, primary screen, biochemical, small-molecule microarray, residues 44-93, 635 nm fluorescence (AID 1108).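 Note: E7 fragment applied at 1 µg/mL in TBST for 1 h at 4 C; score combines spot fluorescence with its signal to noise ratio.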 The conditions noted are these: small-molecule microarray binding, fluorescence 635 nm; higher = more signal.
The nature of assay [2]: modulators of HCV replicon luciferase signal, primary screen, HCV replication inhibitor project, Huh7 cells, luciferase reporter (AID 1109).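 Note: huh7 hepatoma cells harbouring a luciferase neomycin HCV replicon reporter; luciferase luminescence as measure of HCV replicon replication; test concentration not given here.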 The conditions noted are these: 48 h, higher = more signal. For orientation: Replicon systems follow genome replication, usually without infectious particles.
Assay [3] deals with Left-right determination factor 2 (Homo sapiens) (UniProt O00292). The assay is described as follows: LEFTY2 binders on small-molecule microarrays, primary screen, biochemical, small-molecule microarray, 635 nm fluorescence scan (AID 1110). The conditions noted are these: LEFTY2 binding, higher = more signal.
Chain of Left-right determination factor 2 (Homo sapiens) (O00292 whole entry, looked up): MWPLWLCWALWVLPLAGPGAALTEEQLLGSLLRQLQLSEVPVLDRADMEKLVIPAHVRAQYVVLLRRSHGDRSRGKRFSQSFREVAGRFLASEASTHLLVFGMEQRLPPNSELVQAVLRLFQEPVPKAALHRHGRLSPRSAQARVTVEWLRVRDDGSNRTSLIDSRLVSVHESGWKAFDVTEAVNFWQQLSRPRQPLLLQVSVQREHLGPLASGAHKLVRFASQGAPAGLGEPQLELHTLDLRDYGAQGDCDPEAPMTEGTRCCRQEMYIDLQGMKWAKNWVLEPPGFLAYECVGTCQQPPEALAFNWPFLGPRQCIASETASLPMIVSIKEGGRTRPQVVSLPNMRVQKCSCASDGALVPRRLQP
The target of assay [4] is Calmodulin-1 (Homo sapiens) (UniProt P0DP23). The experiment in a line: CALM1 binders on microarrays, EGTA buffer, profiling panel, biochemical, small-molecule microarray, Cy5-labelled CALM1 (AID 1111).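 Note: labelled calmodulin applied in Tris saline Tween buffer holding calcium plus EGTA and DTT.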 The conditions noted are these: Cy5-CALM1 binding fluorescence, higher = more signal.
The target is the same in assay [5]. The assay is described as follows: calcium-bound CALM1 binders on microarrays, profiling panel, artefact control for SMM control-protein annotation, biochemical, small-molecule microarray, Cy5-labelled CALM1, plus calcium (AID 1112).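 Note: score merges spot fluorescence with signal to noise from triplicate slides.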 The conditions noted are these: Cy5-CALM1 binding fluorescence, higher = more signal.
Assay [6] is described as follows: small-molecule microarray binders of probe aWnt5a, primary screen, biochemical, biotinylated probe, 635/667 nm fluorescence (AID 1113).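 Note: score merges 667 nm fluorescence intensity with signal-to-noise per printed feature.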 The conditions noted are these: higher = more signal.
The nature of assay [7]: small-molecule microarray binders of probe aShh, primary screen, biochemical, biotinylated probe, 635/667 nm fluorescence (AID 1114).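 Note: probe is biotin-labelled aShh protein from a stem cell growth factor screen; measures binding of labelled protein to compounds printed on the slide; score merges feature fluorescence at 667 nm with signal-to-noise.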 The conditions noted are these: higher = more signal.
The nature of assay [8]: small-molecule microarray binders of probe aNog, primary screen, biochemical, biotinylated probe, 635/667 nm fluorescence (AID 1115).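 Note: probe is biotinylated aNog protein used at 0.15 µg/mL for 1 h at 4 C; z-score combines 667 nm fluorescence of each spot with its signal to noise.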 The conditions noted are these: higher = more signal.
In assay [9] the target is Torsin-1A-interacting protein 1 (Homo sapiens) (UniProt Q5JTV8). The assay is described as follows: LAP1 binders from COS7 cell lysate, primary screen, small-molecule microarray, 635/667 nm fluorescence (AID 1116). The conditions noted are these: COS7-hLAP1 lysate binding, 635 nm fluorescence, higher = more signal.
Chain of Torsin-1A-interacting protein 1 (Homo sapiens) (Q5JTV8 whole entry, looked up): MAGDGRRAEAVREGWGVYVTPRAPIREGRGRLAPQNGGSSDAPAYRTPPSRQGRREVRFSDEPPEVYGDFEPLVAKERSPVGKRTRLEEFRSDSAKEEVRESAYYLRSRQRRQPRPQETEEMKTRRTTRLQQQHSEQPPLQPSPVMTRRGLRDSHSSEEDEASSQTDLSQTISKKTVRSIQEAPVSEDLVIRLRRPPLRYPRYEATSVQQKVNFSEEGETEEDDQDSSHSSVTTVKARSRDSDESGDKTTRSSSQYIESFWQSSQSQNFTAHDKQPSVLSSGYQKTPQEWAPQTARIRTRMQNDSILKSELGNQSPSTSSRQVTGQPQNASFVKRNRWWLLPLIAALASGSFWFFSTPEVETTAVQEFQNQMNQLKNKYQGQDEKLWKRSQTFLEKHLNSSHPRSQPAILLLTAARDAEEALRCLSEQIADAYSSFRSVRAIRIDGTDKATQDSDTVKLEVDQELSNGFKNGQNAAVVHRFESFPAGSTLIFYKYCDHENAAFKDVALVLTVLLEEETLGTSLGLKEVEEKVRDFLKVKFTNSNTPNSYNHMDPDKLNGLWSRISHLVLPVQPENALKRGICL
For assay [10], the target named is Alpha-bungarotoxin (Bungarus multicinctus) (UniProt P60615). The experiment in a line: alpha-bungarotoxin binders on microarray, profiling panel, artefact control for SMM control protein annotation, biochemical, small-molecule microarray, Alexa647 label, 635/667 nm fluorescence (AID 1117). The conditions noted are these: alpha-BTX-A647 binding fluorescence, higher = more signal.
Chain of Alpha-bungarotoxin (Bungarus multicinctus) (P60615 whole entry, looked up): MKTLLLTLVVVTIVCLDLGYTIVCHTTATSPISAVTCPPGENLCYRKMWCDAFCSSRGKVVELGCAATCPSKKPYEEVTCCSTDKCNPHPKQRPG

The next assay has as its target Albumin (Bos taurus) (UniProt P02769). The assay is described as follows: bovine serum albumin binders on microarray, profiling panel, artefact control for SMM control protein annotation, biochemical, small-molecule microarray, Alexa647 label, 635/667 nm fluorescence (AID 1118).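 Note: score merges 667 nm emission intensity and signal-to-noise per printed compound spot.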 The conditions noted are these: BSA-A647 binding, fluorescence 635 nm, higher = more signal.

Assay [11] in a line: small-molecule microarray binders of probe aXIP, primary screen, biochemical, NeuroSMM set, 635/667 nm fluorescence (AID 1119).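 Note: probe is the protein aXip251-270 applied at 1 µg/mL to compound-printed slides; binding of probe to printed compounds measured as 667 nm fluorescence plus signal to noise.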 The conditions noted are these: higher = more signal, called active from +8 up or from −8 down.
Assay [12] in a line: small-molecule binders of probe aNOTCH3, primary screen, biochemical, small-molecule microarray, 635/667 nm fluorescence (AID 1120).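 Note: probe is a biotin-tagged antibody raised against NOTCH3 rather than NOTCH3 protein; score merges spot fluorescence near 667 nm with spot signal to noise.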 The conditions noted are these: higher = more signal.
Assay [13] can be described thus: small-molecule binders of probe aNOTCH2, primary screen, biochemical, small-molecule microarray, 635/667 nm fluorescence (AID 1121).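 Note: score merges feature fluorescence read at 667 nm with its signal to noise.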 The conditions noted are these: higher = more signal.
Assay [14] addresses Carbonic anhydrase 2 (Homo sapiens) (UniProt P00918). The experiment in a line: CAII small-molecule binders, profiling panel, biochemical, small-molecule microarray, Alexa647-labelled CAII (AID 1122). The conditions noted are these: CAII-A647 binding fluorescence, higher = more signal.
A short description of assay [15]: COS7 lysate on small-molecule microarray, probe aHis, 635 nm (AID 1123).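 Note: z-score combines 667nm fluorescence intensity with signal-to-noise per printed compound spot.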 The conditions noted are these: COS7 cell lysate, fluorescence, higher = more signal.
Assay [16] in a line: compound binding in COS7 lysate, probe aLAP1, primary screen, cell lysate, small-molecule microarray (AID 1124).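 Note: lysate comes from COS7 cells expressing LAP1 and is applied at 0.3 µg/mL; score merges spot fluorescence near 667 nm with signal-to-noise over triplicate slides.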 The conditions noted are these: probe aLAP1, fluorescence, higher = more signal.
The next assay concerns Sam68 (KHDRBS1). The assay is described as follows: Sam68 small-molecule binders, primary screen, biochemical, small-molecule microarray, 635 nm fluorescence (AID 1125).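 Note: score merges 667 nm channel intensity with signal to noise over triplicate slides.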 The conditions noted are these: small-molecule microarray binding, higher = more signal.
Assay [17] relates to Chordin-like protein 2 (CHRDL2). The experiment in a line: CHRDL2 small-molecule binders, primary screen, biochemical, small-molecule microarray, 635 nm fluorescence (AID 1126).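 Note: printed compound slides probed with Chrdl2 protein at 4 µg/mL for 1 h at 4 C; score merges 667 nm emission intensity with signal to noise over three replicate slides.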 The conditions noted are these: small-molecule microarray binding, fluorescence 635 nm; higher = more signal.
Assay [18] has as its target Concanavalin-A (Canavalia ensiformis) (UniProt P02866). The assay is described as follows: ConA small-molecule binders, primary screen, artefact control for SMM control protein annotation, biochemical, small-molecule microarray, Alexa647 label, 635 nm (AID 1127).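 Note: z combines 667 nm emission intensity with signal-to-noise across three replicate slides.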 The conditions noted are these: ConA-A647 binding fluorescence, higher = more signal.

Calls of active or inactive are those of the source.

Chain of Albumin (Bos taurus) (P02769 whole entry, looked up): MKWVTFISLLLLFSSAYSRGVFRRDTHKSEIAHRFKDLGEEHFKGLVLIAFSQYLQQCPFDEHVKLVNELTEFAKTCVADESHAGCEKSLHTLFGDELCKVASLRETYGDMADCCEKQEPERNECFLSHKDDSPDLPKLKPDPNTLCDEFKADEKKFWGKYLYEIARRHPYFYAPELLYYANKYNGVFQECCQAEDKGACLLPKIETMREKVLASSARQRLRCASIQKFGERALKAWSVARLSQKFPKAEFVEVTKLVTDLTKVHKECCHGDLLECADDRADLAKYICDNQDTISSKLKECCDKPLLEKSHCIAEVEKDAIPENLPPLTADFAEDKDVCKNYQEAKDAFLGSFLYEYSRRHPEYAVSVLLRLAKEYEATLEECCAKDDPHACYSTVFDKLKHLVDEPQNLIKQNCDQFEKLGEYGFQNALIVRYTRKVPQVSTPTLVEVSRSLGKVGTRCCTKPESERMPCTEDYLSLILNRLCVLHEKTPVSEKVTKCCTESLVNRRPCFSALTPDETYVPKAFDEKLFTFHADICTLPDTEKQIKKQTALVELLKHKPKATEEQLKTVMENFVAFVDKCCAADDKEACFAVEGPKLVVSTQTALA
Chain of Concanavalin-A (Canavalia ensiformis) (P02866 whole entry, looked up): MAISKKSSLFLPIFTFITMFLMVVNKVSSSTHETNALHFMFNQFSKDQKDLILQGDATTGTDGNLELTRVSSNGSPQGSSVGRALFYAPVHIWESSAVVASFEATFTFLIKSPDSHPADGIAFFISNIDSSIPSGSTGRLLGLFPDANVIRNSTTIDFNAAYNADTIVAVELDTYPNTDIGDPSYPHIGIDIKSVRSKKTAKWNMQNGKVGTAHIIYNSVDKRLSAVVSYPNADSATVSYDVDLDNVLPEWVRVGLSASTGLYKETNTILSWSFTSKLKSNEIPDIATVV

For the compound `COC(=O)c1c(CC[C@@H](CO)NC(=O)N[C@@H](C)Cn2cc(C3(O)CCCC3)nn2)oc(C(C)=O)c1C(=O)OC`, the composite z-score in assay [1] is 0.467; in assay [3], 0.0541; in assay [4], -0.186; in assay [5], -0.467; in assay [6] it was -0.0758; in assay [7] it was -0.0709. Besides, the composite z-score was -0.368 in assay [8]; 0.711 in [9]; 0.282 in [10]; 0.815 in the assay with Albumin (Bos taurus); 0.276 in [12]; -0.204 in [13]. For the same compound, the composite z-score in [14] is 0.672; in [15] it was 2.66; in [16], 0.0377; in the assay with Sam68 (KHDRBS1), 0.481; in assay [17], -0.425; in [18], 0.484. In assay [2], this compound showed a z-score of 0.884. Moreover, in assay [11], the composite Z-score was 0.42 (inactive).
For the compound `O=C1C[C@@](C(=O)O)(c2ccc([N+](=O)[O-])cc2)[C@@H](c2ccc(CO)cc2)N1CC12CC3CC(CC(C3)C1)C2`, the composite z-score was 1.4 in assay [1]; 0.408 in [3]; 1.09 in assay [4]; 0.472 in [5]; -0.172 in assay [6]; 0.358 in assay [7]. Besides, the composite z-score in [8] was determined as 0.995; in assay [9] it was 1.41; in assay [10] it was 1.2; with Albumin (Bos taurus), 0.656; in assay [12], 0.18; in assay [13] it was 0.0362. Moreover, the composite z-score in [14] is 0.46; in assay [15], 1.74; in assay [16], 0.611; in the assay with Sam68 (KHDRBS1), 1.19; in assay [17] it was -0.346; in assay [18], 0.687. Also, the z-score in assay [2] was -1.94. Further, in [11], the composite Z-score is -0.261 (inactive).
Take `CCOC(=O)C1=CC[C@@H](c2cccc(Br)c2)N(S(=O)(=O)c2ccc(C)cc2)[C@H]1c1ccc([N+](=O)[O-])cc1`: the composite z-score was 1.42 in assay [1]; 0.868 in [3]; 0.855 in assay [4]; 0.69 in assay [5]; 0.0433 in assay [6]; -0.138 in [7]. The composite z-score in assay [8] was 0.822; in assay [9] it was 1.1; in assay [10] it was 1.05; in the assay with Albumin (Bos taurus) it was 0.861; in assay [12], 0.0116; in [13] it was -0.0856. Besides, the composite z-score was 0.586 in [14]; 2.45 in assay [15]; 0.885 in assay [16]; 1.08 in the assay with Sam68 (KHDRBS1); 0.625 in assay [17]; 1 in assay [18]. The compound also returned a z-score in assay [2] of -0.802. Besides, the composite Z-score in [11] is 0.338 (inactive).
Turning to `CC(C)N1CC=CC23O[C@@H]4C=CCOC(=O)[C@@H]4[C@H]2C(=O)N(CCCCCCO)[C@@H]3C1=O` (stereo not given in full), the composite z-score was -0.433 in [1]; -0.651 in [3]; -0.815 in assay [4]; -0.289 in assay [5]; -0.18 in assay [6]; -0.116 in assay [7]. In addition, the composite z-score was -0.223 in assay [8]; 2.03 in [9]; -0.92 in assay [10]; 0.771 with Albumin (Bos taurus); -0.0697 in assay [12]; -0.0451 in [13]. In addition, the composite z-score is 0.923 in [14]; -0.0499 in [15]; 1.15 in assay [16]; -0.351 in the assay with Sam68 (KHDRBS1); -1.17 in [17]; -0.82 in assay [18]. In assay [2], this compound came in with a z-score of -0.761. Moreover, the composite Z-score in assay [11] was 0.714 (inactive).
As for `COc1ccc(CCNC(=O)[C@@H]2c3ccccc3C(=O)N(Cc3ccccc3)[C@H]2c2ccc(CO)cc2)cc1`, the composite z-score is 1.43 in [1]; 0.117 in [3]; -0.0056 in assay [4]; -0.904 in [5]; -0.0512 in [6]; -0.0813 in assay [7]. Besides, the composite z-score is -0.293 in assay [8]; 1.15 in assay [9]; 0.36 in [10]; 0.286 with Albumin (Bos taurus); -0.199 in assay [12]; -0.0562 in assay [13]. The composite z-score in assay [14] came to 0.735; in [15] it was 1.64; in assay [16], 1.36; with Sam68 (KHDRBS1), 1.34; in assay [17] it was 0.156; in [18], 0.526. In assay [2], this compound came in with a z-score of -1.17. Further, in assay [11], the composite Z-score was -0.149 (inactive).
Consider `[N-]=[N+]=Nc1ccccc1[C@@H]1OC(c2ccc(OCCCO)cc2)=N[C@]1(CCS(=O)(=O)c1ccccc1)C(=O)NCc1ccccc1`, for which the composite z-score in assay [1] was found to be 1.41; in assay [3], 0.343; in [4], 2.03; in assay [5], 0.603; in [6], 0.0338; in [7] it was 0.0469. In addition, the composite z-score in assay [8] turned out to be 1.6; in assay [9], 2.15; in [10] it was 1.9; with Albumin (Bos taurus), 0.976; in assay [12], 0.752; in [13], 0.38. The composite z-score in [14] is 0.749; in assay [15] it was 2.86; in assay [16] it was 0.48; with Sam68 (KHDRBS1), 1.29; in [17] it was -0.612; in [18], 1.11. In assay [2], the z-score was found to be 0.0858. For the same compound, the composite Z-score in assay [11] is 1.08 (inactive).
